# Data from PubChem BioAssay (NCI).
# About 83,000 compounds went through this panel and 20% of them were active in at least one assay; those are over-represented in the sample as a whole.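 For each line, cells grew in 96-well plates with the test compound present at a single concentration for 48 hours.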 Values without a mark were called inactive. How the source made its calls: active means growth percent below 10; inactive means the rest.
# System: HCT-116 colon
# Test: NCI-60 one-dose screen, 48 h (100 = growth as untreated, 0 = no growth, -100 = all killed)
# Settings: 1 µM
row,SMILES,growth [%]
1,CC/C(=C(\c1ccc(O)cc1)c1ccc(OCCN(C)C(=O)COCCNC(=O)Cc2ccc3c(c2)CN([C@@H]2CCC(=O)NC2=O)C3=O)cc1)c1ccccc1,94.2
2,CC/C(=C(\c1ccc(O)cc1)c1ccc(OCCN(C)C(=O)CCOCCNC(=O)c2ccc3c(c2)CN([C@@H]2CCC(=O)NC2=O)C3=O)cc1)c1ccccc1,92.7
3,CC/C(=C(/c1ccc(O)cc1)c1ccc(OCCN(C)C(=O)CCOCCNC(=O)Cc2ccc3c(c2)CN([C@@H]2CCC(=O)NC2=O)C3=O)cc1)c1ccccc1,100
4,CC/C(=C(/c1ccc(O)cc1)c1ccc(OCCN(C)C(=O)COCCOCCNC(=O)c2ccc3c(c2)CN([C@@H]2CCC(=O)NC2=O)C3=O)cc1)c1ccccc1,97.9
5,CC/C(=C(\c1ccc(O)cc1)c1ccc(OCCNC)cc1)c1ccccc1,93.2
6,CC/C(=C(/c1ccc(O)cc1)c1ccc(OCCN(C)C(=O)COCCOCCNC(=O)Cc2ccc3c(c2)CN([C@@H]2CCC(=O)NC2=O)C3=O)cc1)c1ccccc1,96.4
